The source of these data is paper PMC7862700, “An all-to-all approach to the identification of sequence-specific readers for epigenetic DNA modifications on cytosine”.

Holding throughout (test): DAPPL (digital affinity profiling via proximity ligation, sequencing); 10 mM Tris-HCl pH 7.5, 50 mM NaCl, 1 mM DTT, 4% glycerol, room temperature, 30 min; GST-TFs on glutathione beads, 16-mer random dsDNA library, 0.1% formaldehyde crosslink after washing; high values mean tight binding
Conditions in all cases: protein: recombinant; tags: N-terminal GST; dsDNA, one strand shown

For assay [1], the target named is T1, ELK1 (Homo sapiens, UniProt P19419 1-428).
T1 sequence: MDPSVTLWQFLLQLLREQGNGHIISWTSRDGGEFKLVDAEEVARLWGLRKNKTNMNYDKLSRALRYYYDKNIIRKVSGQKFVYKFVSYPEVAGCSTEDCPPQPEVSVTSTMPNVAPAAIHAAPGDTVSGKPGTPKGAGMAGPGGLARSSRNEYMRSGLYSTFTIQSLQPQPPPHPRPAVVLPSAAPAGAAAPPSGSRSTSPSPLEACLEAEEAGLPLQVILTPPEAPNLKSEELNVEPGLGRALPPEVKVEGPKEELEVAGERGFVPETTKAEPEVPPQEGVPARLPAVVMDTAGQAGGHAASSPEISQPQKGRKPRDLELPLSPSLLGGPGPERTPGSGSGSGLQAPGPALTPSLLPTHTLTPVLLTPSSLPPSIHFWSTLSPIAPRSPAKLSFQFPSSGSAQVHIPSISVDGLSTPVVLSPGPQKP
The method, boiled down:
(§1)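 Sequencing on an Illumina NextSeq500 followed washing, crosslinking with 0.1% formaldehyde, proximity ligation (BsaI/T4 ligase, 1 h, 37 °C) and PCR amplification of pools that had been incubated for 30 min at room temperature with 200 nmole of a random double-stranded 16-mer DNA library in Tris/NaCl/DTT/glycerol buffer. Each pool held DNA-barcoded human transcription factors, expressed in yeast as GST fusions and captured on glutathione beads, plus a tag-only sample. Binding signal is a hexamer's read frequency for a factor divided by its frequency in the tag-only sample.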

Assay [2] has as its target T2, GABPA (Homo sapiens, UniProt Q06546 1-454).
T2 sequence: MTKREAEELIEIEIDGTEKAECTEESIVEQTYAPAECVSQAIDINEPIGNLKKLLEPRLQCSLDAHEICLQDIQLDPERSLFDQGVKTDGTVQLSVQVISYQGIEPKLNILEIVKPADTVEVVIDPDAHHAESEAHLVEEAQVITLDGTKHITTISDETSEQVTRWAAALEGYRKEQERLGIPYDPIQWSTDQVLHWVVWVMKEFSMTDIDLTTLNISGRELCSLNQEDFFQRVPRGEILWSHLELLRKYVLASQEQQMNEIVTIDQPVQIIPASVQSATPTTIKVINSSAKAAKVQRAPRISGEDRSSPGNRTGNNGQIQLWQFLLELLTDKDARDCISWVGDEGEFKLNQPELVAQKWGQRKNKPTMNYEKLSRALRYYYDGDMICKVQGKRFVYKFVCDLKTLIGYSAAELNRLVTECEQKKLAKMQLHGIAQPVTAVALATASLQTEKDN
Put shortly: as §1

Assay [3] addresses T3, ERG (Homo sapiens, UniProt P11308 1-479).
T3 sequence: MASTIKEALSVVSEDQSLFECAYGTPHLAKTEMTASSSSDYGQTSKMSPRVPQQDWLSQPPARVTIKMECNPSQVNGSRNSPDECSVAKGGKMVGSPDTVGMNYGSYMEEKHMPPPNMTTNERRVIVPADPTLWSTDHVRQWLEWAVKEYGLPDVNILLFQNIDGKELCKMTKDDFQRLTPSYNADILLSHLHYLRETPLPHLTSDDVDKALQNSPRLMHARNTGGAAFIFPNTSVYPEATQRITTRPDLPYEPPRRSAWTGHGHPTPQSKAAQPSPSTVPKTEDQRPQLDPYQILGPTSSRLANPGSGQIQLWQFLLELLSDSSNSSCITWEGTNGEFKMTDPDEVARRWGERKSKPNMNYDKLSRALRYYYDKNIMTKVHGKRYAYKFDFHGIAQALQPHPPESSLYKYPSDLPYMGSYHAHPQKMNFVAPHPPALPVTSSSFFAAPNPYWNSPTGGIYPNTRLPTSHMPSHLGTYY
The method, boiled down:
as §1

Assay [4] has as its target ELF1 (Homo sapiens, UniProt P32519 1-619). The method, boiled down: as §1
For assay [5], the target named is T4, EHF (Homo sapiens, UniProt Q9NZC4 1-300).
T4 sequence: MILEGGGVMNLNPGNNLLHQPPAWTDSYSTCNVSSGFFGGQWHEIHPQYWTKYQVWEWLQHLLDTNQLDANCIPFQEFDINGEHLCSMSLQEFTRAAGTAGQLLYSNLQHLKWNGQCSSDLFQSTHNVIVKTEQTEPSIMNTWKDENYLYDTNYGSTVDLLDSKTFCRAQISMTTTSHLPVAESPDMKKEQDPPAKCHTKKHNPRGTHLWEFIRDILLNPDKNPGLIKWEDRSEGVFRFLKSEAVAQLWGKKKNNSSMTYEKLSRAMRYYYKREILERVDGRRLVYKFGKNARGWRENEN
The method, boiled down:
as §1

Assay [6] has as its target SPIB (Homo sapiens, UniProt Q01892 1-262). Put shortly: as §1
In assay [7] the target is T5, ELK3 (Homo sapiens, UniProt P41970 1-407).
T5 sequence: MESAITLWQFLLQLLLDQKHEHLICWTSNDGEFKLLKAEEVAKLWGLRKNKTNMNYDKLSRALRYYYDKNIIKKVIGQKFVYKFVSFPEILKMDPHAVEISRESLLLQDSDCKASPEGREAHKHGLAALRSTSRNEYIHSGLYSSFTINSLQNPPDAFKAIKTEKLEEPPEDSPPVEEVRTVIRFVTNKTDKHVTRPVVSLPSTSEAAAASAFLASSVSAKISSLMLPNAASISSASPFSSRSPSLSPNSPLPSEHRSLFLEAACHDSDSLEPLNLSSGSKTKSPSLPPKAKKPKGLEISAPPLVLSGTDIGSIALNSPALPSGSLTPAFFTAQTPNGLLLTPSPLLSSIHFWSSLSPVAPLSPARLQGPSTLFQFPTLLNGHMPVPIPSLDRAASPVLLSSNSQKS
The method, boiled down:
as §1

For assay [8], the target named is ETV5 (Homo sapiens, UniProt P41161 1-510). The method, boiled down: as §1
The target of assay [9] is T6, SPIC (Homo sapiens, UniProt Q8N5J4 1-248).
T6 sequence: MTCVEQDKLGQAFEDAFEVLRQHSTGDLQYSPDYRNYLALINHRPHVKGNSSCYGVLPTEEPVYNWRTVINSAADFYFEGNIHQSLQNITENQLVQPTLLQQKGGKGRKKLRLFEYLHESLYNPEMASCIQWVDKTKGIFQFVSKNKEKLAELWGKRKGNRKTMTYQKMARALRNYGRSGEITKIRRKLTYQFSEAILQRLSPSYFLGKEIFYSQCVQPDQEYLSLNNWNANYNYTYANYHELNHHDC
Put shortly:
as §1

The target in assay [10] is ELF4 (Homo sapiens, UniProt Q99607 1-663). Put shortly: as §1
Sequence of ELF4 (Q99607 whole entry): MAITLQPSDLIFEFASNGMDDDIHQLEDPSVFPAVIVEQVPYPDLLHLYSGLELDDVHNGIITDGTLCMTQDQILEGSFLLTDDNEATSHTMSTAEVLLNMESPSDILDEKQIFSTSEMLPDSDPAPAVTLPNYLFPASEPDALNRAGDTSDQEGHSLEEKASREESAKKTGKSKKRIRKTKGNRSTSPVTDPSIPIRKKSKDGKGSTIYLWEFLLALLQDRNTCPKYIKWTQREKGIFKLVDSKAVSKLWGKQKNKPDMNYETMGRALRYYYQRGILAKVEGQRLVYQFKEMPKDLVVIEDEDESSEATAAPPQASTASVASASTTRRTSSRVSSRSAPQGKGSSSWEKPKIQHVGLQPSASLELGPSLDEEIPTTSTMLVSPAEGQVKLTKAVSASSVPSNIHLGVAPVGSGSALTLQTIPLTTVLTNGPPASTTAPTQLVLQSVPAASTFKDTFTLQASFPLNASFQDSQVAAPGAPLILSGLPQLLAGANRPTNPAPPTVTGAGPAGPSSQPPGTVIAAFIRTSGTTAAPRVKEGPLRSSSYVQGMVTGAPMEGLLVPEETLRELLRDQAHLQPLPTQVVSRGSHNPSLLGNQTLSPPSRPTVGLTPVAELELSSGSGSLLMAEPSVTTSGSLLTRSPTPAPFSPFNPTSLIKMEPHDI

Sequence of SPIB (Q01892 whole entry): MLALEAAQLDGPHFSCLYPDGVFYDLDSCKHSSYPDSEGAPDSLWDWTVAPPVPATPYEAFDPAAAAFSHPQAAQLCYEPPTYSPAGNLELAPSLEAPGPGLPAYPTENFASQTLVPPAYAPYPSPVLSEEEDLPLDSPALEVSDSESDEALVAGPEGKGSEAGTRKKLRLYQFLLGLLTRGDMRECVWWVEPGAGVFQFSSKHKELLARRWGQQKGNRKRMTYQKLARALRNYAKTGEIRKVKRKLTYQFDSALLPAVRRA
Sequence of ELF1 (P32519 whole entry): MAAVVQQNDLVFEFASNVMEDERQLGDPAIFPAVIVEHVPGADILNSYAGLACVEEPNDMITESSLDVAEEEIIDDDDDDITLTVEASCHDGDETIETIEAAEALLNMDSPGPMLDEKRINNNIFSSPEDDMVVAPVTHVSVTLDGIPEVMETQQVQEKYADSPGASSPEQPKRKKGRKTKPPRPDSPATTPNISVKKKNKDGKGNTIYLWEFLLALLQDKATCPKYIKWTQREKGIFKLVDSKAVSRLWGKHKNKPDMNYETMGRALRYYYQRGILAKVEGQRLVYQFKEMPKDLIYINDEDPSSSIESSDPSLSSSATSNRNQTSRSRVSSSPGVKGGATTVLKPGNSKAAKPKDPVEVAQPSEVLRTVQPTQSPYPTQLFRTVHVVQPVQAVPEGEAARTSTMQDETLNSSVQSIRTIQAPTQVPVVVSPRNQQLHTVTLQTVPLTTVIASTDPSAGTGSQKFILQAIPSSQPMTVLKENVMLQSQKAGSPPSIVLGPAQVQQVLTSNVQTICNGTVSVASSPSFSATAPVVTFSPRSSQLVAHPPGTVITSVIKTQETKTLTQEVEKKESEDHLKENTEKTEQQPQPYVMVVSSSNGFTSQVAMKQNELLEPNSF
Sequence of ETV5 (P41161 whole entry): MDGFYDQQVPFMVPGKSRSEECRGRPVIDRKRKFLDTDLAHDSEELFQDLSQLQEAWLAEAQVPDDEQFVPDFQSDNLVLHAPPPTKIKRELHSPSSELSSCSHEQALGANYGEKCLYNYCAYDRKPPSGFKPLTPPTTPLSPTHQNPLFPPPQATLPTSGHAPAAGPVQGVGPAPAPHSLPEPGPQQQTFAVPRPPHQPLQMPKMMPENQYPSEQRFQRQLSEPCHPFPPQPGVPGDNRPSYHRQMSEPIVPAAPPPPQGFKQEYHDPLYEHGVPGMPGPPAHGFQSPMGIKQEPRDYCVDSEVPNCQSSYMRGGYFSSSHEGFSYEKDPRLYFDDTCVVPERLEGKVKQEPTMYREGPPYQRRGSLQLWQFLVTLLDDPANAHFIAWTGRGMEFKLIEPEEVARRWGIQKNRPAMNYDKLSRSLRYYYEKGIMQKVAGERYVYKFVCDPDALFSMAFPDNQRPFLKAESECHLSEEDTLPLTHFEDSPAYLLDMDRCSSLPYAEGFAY

CACAGC: the binding signal is 1.09 fold enrichment (6-mer frequency, TF over GST control) in assay [1]; 1.02 fold enrichment (6-mer frequency, TF over GST control) in [2]; 1.03 fold enrichment (6-mer frequency, TF over GST control) in [3]; 1.11 fold enrichment (6-mer frequency, TF over GST control) in assay [4]; 1.02 fold enrichment (6-mer frequency, TF over GST control) in assay [5]; 1.05 fold enrichment (6-mer frequency, TF over GST control) in assay [6]. For the same sequence, the binding signal was 1.07 fold enrichment (6-mer frequency, TF over GST control) in [7]; 1.01 fold enrichment (6-mer frequency, TF over GST control) in assay [8]; 1.1 fold enrichment (6-mer frequency, TF over GST control) in [9]; 1.08 fold enrichment (6-mer frequency, TF over GST control) in [10].
